# Screening results from PubChem BioAssay.
# Sampled rows, rich in hits. Any-hit rate of the full collection: about 11%.
# G9a inh – qHTS Assay for Inhibitors of Histone Lysine Methyltransferase G9a | G9a H3K9 monomethylation, AlphaScreen, 2 h | Potency, µM (top dose mostly 102 µM), for inactives: at the highest dose activity, negative = inhibition, actives largely listed as inhibitors | actives 8.8% (n = 350,000); also: % is scaled to controls: 0 for no effect and ±100 for the full control effect; nearly all actives have a fitted effect of over 75% in size
#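 Quantitative HTS format: methyltransferase activity on a biotin-tagged H3K9 peptide is measured by AlphaScreen, using a rabbit anti-monomethyl-H3K9 antibody with streptavidin donor and anti-IgG acceptor beads. Final levels are 20 nM enzyme, 500 nM peptide, 20 uM SAM; 2 h RT.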
# JMJD2A Tudor – qHTS Assay for Inhibitors of JMJD2A-Tudor Domain | Lysine-specific demethylase 4A (Homo sapiens), O75164 | AlphaScreen JMJD2A-Tudor / H3K4me3 peptide binding | Potency, µM (top dose mostly 114 µM), for inactives: at the highest dose activity change, negative = inhibition, usual class: inhibitors | actives 4.4% (n = 390,000) | AID 504339, 2011; also: % is scaled to controls: 0 for no effect and ±100 for the full control effect; nearly all actives have a fitted effect of over 50% in size
# Target sequence (O75164 whole entry, looked up, the tested form may be a part): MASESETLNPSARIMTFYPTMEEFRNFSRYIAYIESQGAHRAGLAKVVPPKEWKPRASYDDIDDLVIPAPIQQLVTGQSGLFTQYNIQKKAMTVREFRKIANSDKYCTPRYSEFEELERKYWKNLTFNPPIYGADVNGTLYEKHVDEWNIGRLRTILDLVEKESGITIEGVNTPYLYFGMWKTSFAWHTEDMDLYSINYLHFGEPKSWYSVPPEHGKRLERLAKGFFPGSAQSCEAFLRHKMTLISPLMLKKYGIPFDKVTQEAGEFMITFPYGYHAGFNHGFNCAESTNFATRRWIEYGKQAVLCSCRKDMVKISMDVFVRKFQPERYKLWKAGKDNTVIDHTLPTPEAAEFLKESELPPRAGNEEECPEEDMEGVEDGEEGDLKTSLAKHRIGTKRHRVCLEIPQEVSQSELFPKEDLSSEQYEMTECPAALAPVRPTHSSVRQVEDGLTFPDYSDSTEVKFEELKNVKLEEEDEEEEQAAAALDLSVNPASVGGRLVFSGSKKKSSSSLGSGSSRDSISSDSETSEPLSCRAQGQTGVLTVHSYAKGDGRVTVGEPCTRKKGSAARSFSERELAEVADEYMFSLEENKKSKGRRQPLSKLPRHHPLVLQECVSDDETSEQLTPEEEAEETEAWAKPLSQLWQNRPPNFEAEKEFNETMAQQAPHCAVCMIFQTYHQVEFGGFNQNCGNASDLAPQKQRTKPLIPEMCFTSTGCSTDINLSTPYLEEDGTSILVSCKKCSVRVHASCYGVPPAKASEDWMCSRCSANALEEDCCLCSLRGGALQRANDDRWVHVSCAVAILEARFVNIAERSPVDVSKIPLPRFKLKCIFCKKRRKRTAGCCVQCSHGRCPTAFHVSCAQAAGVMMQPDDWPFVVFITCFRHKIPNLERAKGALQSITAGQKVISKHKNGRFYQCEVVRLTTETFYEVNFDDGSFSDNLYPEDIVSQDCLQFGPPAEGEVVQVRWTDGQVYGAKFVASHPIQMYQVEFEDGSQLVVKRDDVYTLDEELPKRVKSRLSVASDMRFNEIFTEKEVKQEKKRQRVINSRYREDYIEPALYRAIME
# BAZ2B inh – qHTS Assay for Inhibitors of BAZ2B. Bromodomain adjacent to zinc finger domain protein 2B (Homo sapiens), Q9UIF8. AlphaScreen BAZ2B-H3K14Ac peptide displacement. Potency, µM (series often up to 114 µM), inactives show at the highest dose activity change, negative = inhibition, usual class: inhibitors. actives 4.4% (n = 360,000); also: % is scaled to controls: 0 for no effect and ±100 for the full control effect; nearly all actives have a fitted effect of over 60% in size
#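 Compounds, titrated to a top concentration of 110 uM, were incubated 30 min at room temperature with preformed BAZ2B/acetyl-K14 H3 peptide complex (50 nM each). Proximity signal was measured by AlphaScreen after 20 min with beads.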
# L3MBTL1 inh – qHTS Assay for the Inhibitors of L3MBTL1; AlphaScreen L3MBTL1–H3K9me1 peptide binding; Potency, µM (doses to about 57.1 µM), for inactives: at the top dose activity, negative = inhibition, hits mostly inhibitors; actives 0.66% (n = 230,000); also: % is scaled to controls: 0 for no effect and ±100 for the full control effect; nearly all actives have a fitted effect of over 60% in size
#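 AlphaScreen proximity signal between nickel-chelate acceptor and streptavidin donor beads (final 10 ug/mL) reports binding of 50 nM L3MBTL1 to 75 nM biotin-H3 K9me1 peptide; complex incubated with compounds 30 min at room temperature; cefsulodin titration as control.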
# HP1b binding inh – HTS for Inhibitors of HP1-beta Chromodomain Interactions with Methylated Histone Tails; Potency, µM (highest dose often 114 µM), inactives show at the top dose activity change, negative = inhibition, actives largely listed as inhibitors; AlphaScreen HP1-beta / biotin-H3K9me3 peptide binding; Chromobox protein homolog 1 (Homo sapiens), P83916; actives 0.56% (n = 390,000); also: nearly all actives have a fitted effect of over 70% in size
#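 Compound inhibition of the preformed complex between 50 nM HP1-beta and 50 nM biotinylated H3K9me3 peptide was read by AlphaScreen. Buffer was PBS pH 7.4 with 0.01% Tween-20. Incubations ran 30 min at room temperature, with 10 ug/mL donor/acceptor beads.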
# The depositor's hits bear a star; ? = inconclusive; . = not tested or not shown; ! = not confirmed by another sample; [ ] = another dose, or the depositor's remark. Calls follow the shape of the dose curve; as a rule, active = well fitted inhibition curve with a large enough effect; inconclusive = small, poorly fitted or top-dose-only effect; inactive = no such curve, though single readings can be large or run the other way. Potency is read from the fitted curve at half-maximal effect.
SMILES,G9a inh,JMJD2A Tudor,BAZ2B inh,L3MBTL1 inh,HP1b binding inh
O=C(O)/C=C/CO,22.0%[59 µM],.,.,.,.
O=C1CN=C(c2ccccc2)c2cc(Cl)ccc2N1Cc1ccc(Cl)cc1,-9.7%[59 µM],-17.2%,-1.7%,.,7.9%
O=C1Nc2cc(C(=O)N3CCC4(CC3)OCCO4)ccc2NC1CSCc1cccc(F)c1 (stereo not given),7.08µM*,.,-22.0%,.,.
Cc1ccc(C(=O)Nc2ccc(S(=O)(=O)N3CCC(c4nc5ccccc5s4)CC3)cc2)cc1,-28.4%[59 µM],-12.9%,?,.,34.4%
CC(C)c1ccc(N2C(=O)NC(=O)/C(=C/c3cnc(-c4ccccc4)nc3)C2=O)cc1,3.55µM*,89.1µM*,?,-13.9%,-4.9%
CCCc1[nH]nc2c1C1(C(=O)N(Cc3ccccc3)c3ccccc31)C(C(=O)OC)=C(N)O2 (stereo not given),50.1µM*,-24.6%,-32.6%,.,12.6%
COc1ccc(CCNCc2ccc(OC)c(OC)c2OC)cc1,14.1µM*,3.16µM*,79.4µM*,.,?
COc1ccc(CN2CC=C(c3ccc(F)cc3)CC2)cc1Br,21.0%,-15.9%,-28.9%,2.9%,88.0%
O=C1NC(=O)N(c2ccccc2)C(=O)/C1=C/c1ccc2c(c1)Cc1ccccc1-2,6.31µM*,.,.,.,.
O=C1CC(=O)N(Cc2ccccc2)C(=S)N1,79.4µM*,-17.5%,-4.8%,.,-1.5%
CC(=O)Oc1ccc(Cl)c2cccnc12,-7.8%[2.33 µM],.,.,.,.
O=C1NCCN2CCCC12 (stereo not given),12.6µM*,3.1%,-7.7%,3.9%,53.6%
O=C(Cc1ccc(Cl)c(Cl)c1)N1CCCCC1CN1CCCC1 (stereo not given),26.7µM*,.,.,.,.
CCCCCC1(C(C)C)C(=O)NC(=S)NC1=O,.,-4.2%,.,.,37.4%
Oc1ccc(C[C@H]2NCCc3cc(O)c(O)cc32)cc1O,?,39.8µM*,-19.3%,.,79.4µM*
COc1cccc(-n2c(O)c(C=NCCN3CCOCC3)c(=O)[nH]c2=O)c1,44.7µM*,-10.8%,7.6%,4.4%,62.8%
O=C(O)c1ccc(N=Cc2c(O)n(Cc3ccc(F)cc3)c(=O)[nH]c2=O)cc1,1.0%[59 µM],-11.2%,-30.4%,0.5%,47.3%
COc1ccc(Cc2c(O)[nH]c(=S)[nH]c2=O)cc1,7.94µM*,?,1.5%,11.1%,-7.6%
Cc1ccc(CN(C)CCc2ccccn2)cc1,12.6µM*,3.16µM*,?,.,?
O=C1C[C@@H]2OCC=C3CN4CC[C@]56c7ccccc7N1[C@@H]5[C@@H]2[C@H]3C[C@H]46 (tested in a mixture with another compound),8.6%[59 µM],.,.,.,.
c1cncc(C2Nc3cccc4cccc(c34)N2)c1,11.2µM*!,?,?,.,?
CCC1CO/C(=C(\C(Cl)=C(Cl)Cl)[N+](=O)[O-])N1Cc1ccc(Cl)nc1 (stereo not given),?,-27.8%,79.4µM*,.,20.5%
COc1ccc(CC(=O)N(CCN(C)C)CC2CCCN(Cc3ccccc3F)C2)cc1 (stereo not given),.,-16.5%,19.8%,25.5%,27.6%
CC(C)n1c(/C=C\[C@@H](O)C[C@@H](O)CC(=O)O)c(-c2ccc(F)cc2)c2ccccc21,12.4%[21.5 µM],.,.,.,.
C=CCN1CC[C@@]2(C)c3cc(O)ccc3CC1[C@@H]2C,44.7µM*!,-24.1%,1.5%,.,28.9%
SMILES,G9a inh,JMJD2A Tudor,BAZ2B inh,L3MBTL1 inh,HP1b binding inh
C[C@]12CC[C@H](OS(=O)(=O)O)CC1=CCC1C2CC[C@]2(C)C(=O)CC[C@@H]12 (stereo not given in full),32.3%[12.7 µM],.,.,.,.
Nc1ccc(C2(c3ccc(N)cc3)CN3CCC2CC3)cc1,5.62µM*,-23.6%,-3.5%,.,2.6%
NC(N)=NCCCCCCCCCCN=C(N)N,-0.6%[59 µM],.,.,.,.
COc1cccc(C(=O)Nc2ccc3nc(SCC(=O)N(C)c4ccccc4)sc3c2)c1,-26.4%[59 µM],-18.5%,-23.1%,.,48.7%
COC(=O)C1=C(c2ccc3ccccc3c2)C[C@@H]2CC[C@H]1N2C(=O)NCC1CC1,-16.2%[0.501 µM],-7.7%,-9.5%,-1.1%,27.5%
CCOC(=O)c1ccc2c(c1)n(CCO)c(C)[n+]2CC,35.5µM*,50.1µM*,9.5%,1.5%,19.1%
CN1/C(=C\C=Nc2ccccc2)C(C)(C)c2ccccc21,79.4µM*,-13.6%,?,-4.6%,16.9%
CC1(C)NCCN2C(=O)CSC21 (stereo not given),79.4µM*,-9.0%,-21.6%,.,53.2%
COc1ccc(N2C(=O)/C(=C/c3cc(C)n(-c4ccc(C)cn4)c3C)C(=O)NC2=S)c(OC)c1,31.6µM*,39.8µM*,?,?,-12.2%
S=c1[nH]nc(-c2ccn[nH]2)n1-c1ccccc1Cl,3.16µM*,20µM*,50.1µM*,-3.7%,?
Cc1cc(=O)oc2cc(OCC(=O)N3CCN(Cc4ccccc4)CC3)ccc12,.,-2.7%,.,0.2%,3.2%
CO/C1=C\C(C)=C\[C@@H](C)[C@@H](O)[C@H](C)C/C(C)=C/C=C/[C@H](OC)[C@H]([C@@H](C)[C@@H](O)[C@H](C)[C@H]2C[C@@H](O)[C@H](C)[C@@H](C(C)C)O2)OC1=O,25.9%[59 µM],.,.,.,.
Cn1c(O)c(C=Nc2ccccc2)c(=O)n(C)c1=O,2.4%,-7.5%,7.7%,.,3.6%
O=C(O)c1sccc1Oc1ccc(F)cc1[N+](=O)[O-],35.5µM*,-19.9%,?,.,20.6%
Cc1ccc(N2C(=O)NC(=O)/C(=C\c3ccoc3)C2=O)cc1,44.7µM*,-18.2%,?,?,16.3%
CNC(=O)OCc1n(C)cc[n+]1C,6.31µM*,-3.4%,?,9.4%,9.8%
CSc1ccc(CN2CCN(Cc3ccccc3Cl)CC2)cc1,4.47µM*,5.01µM*,17.8µM*,-10.2%,?
CC(C)(C)c1ccc(O)cc1,27.7%[59 µM],.,.,.,.
CCN1C(=NCCCOC(C)C)N[C@@H](c2ccccc2)[C@H](C(=O)OC)[C@H]1C,14.0%[12.7 µM],?,7.5%,3.6%,3.9%
